Reference: PubChem BioAssay AID1159580 (chemical genetic matrix, 2015)
Values joined by “and” are separate entries in the source; they are usually repeats but may differ in a detail not shown here. Equal entries are not always repeated. Hit rate of the full screen: of about 5,500 compounds, about 2,000 (36%) were called active. About 18% were inconclusive and are not listed. Rule as the data show it: active = normalized growth mostly below about 0.91 (no sharp cut-off); inconclusive = no clear call, values can overlap the other calls; inactive = mostly above about 0.92. This is one part of the list.

Experiment: chemical genetic growth profiling, strain panel (AID 1159580);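 also: tested at 20 µM; growth read once vehicle control cultures reached saturation at 30 °C; 1 = growth at the plate median or of vehicle wells; lower values mean less growth of the strain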
Conditions: S. cerevisiae deletion strains, growth OD
[1] = locus YAL040C, strain CLN3, hits give low values
[2] = locus YCL061C, strain MRC1 (second series), hits give low values
[3] = locus YDR150W, strain NUM1, hits give low values
[4] = locus YDR363W, strain ESC2, hits give low values
[5] = locus YER002W, strain NOP16, hits give low values
[6] = locus YMR307W, strain GAS1, hits give low values
[7] = locus YNL175C, strain NOP13, hits give low values
[8] = locus YNL197C, strain WHI3, hits give low values
[9] = locus YNL224C, strain SQS1, hits give low values
[10] = locus YNL322C, strain KRE1, hits give low values
[11] = locus YOR083W, strain WHI5 (second series), hits give low values
[12] = locus YPL055C, strain LGE1, hits give low values
[13] = locus YPL241C, strain CIN2, hits give low values

Measured: normalized growth

C[C@]12Cc3cn4c(nc3C=C1CCC1C2CC[C@@]2(C)[C@H]1CC[C@@]2(O)C#N)nc1ccccc14 (stereo not given in full)
inactive: [2] 0.99 | [3] 1 | [4] 0.975 | locus YGR229C, strain SMI1, hits give low values 0.937 | locus YJR075W, strain HOC1, hits give low values 0.963 | [6] 0.936 | [8] 0.911 | [10] 0.938 | [12] 0.966 | [13] 0.996
active: [1] 0.88 | [5] 0.264 | locus YNL153C, strain GIM3, hits give low values 0.63 | [7] 0.229 | [9] 0.799 | [11] 0.852

C[C@]12CCC(=O)C=C1CC[C@@H]1[C@@H]2[C@@H](O)C[C@@]2(C)[C@H]1CC[C@]2(O)C(=O)COC(=O)CCC(=O)O
inactive: [2] 1 | [4] 1 | [5] 0.982 | locus YGR078C, strain PAC10, hits give low values 1.01 | [7] 1.01 | [8] 1.01 | [9] 0.994 | [10] 0.996 | [11] 0.972 | [13] 0.999
active: [1] 1.11 [resistant]

CC(=O)OCC(=O)[C@@]1(O)CCC2C3CCC4=CC(=O)CC[C@]4(C)C3[C@@H](O)C[C@@]21C (stereo not given in full)
inactive: locus YAL013W, strain DEP1, hits give low values 1.01 | locus YAL021C, strain ccr4, hits give low values 1.03 | locus YAL026C, strain drs2, hits give low values 1.02 | locus YAL030W, strain snc1, hits give low values 1.04 | locus YBL061C, strain skt5, hits give low values 1.03 | locus YBR009C, strain hhf1, hits give low values 0.99 | locus YBR021W, strain FUR4, hits give low values 0.999 | locus YBR023C, strain chs3, hits give low values 1.02 | locus YBR171W, strain sec66, hits give low values 1.04 | locus YBR229C, strain ROT2, hits give low values 1 | locus YBR231C, strain swc5, hits give low values 0.999 | locus YBR279W, strain paf1, hits give low values 1.01 | locus YCL011C, strain gbp2, hits give low values 1.01 | locus YCL016C, strain dcc1, hits give low values 1.04 | locus YCL029C, strain bik1, hits give low values 1 | locus YCL069W, strain vba3, hits give low values 1 | locus YCR088W, strain abp1, hits give low values 1.02 | locus YDL005C, strain med2, hits give low values 1.01 | locus YDL035C, strain GPR1, hits give low values 1.01 | locus YDL040C, strain nat1, hits give low values 1.01 | locus YDL074C, strain BRE1, hits give low values 1.01 | locus YDL101C, strain DUN1, hits give low values 1.01 | locus YDL134C, strain PPH21, hits give low values 1.01 | locus YDL185W, strain tfp1, hits give low values 1.01 | locus YDL192W, strain arf1, hits give low values 1 | locus YDR001C, strain nth1, hits give low values 1.01 | locus YDR069C, strain doa4, hits give low values 1.04 | locus YDR101C, strain arx1, hits give low values 0.994 | locus YDR137W, strain rgp1, hits give low values 1.05 | [3] 1.01 | locus YDR159W, strain sac3, hits give low values 0.997 | locus YDR162C, strain NBP2, hits give low values 1.01 | locus YDR195W, strain ref2 1.02 | locus YDR297W, strain sur2, hits give low values 0.997 | locus YDR318W, strain mcm21, hits give low values 0.998 | locus YDR334W, strain swr1, hits give low values 1.01 | locus YDR335W, strain msn5, hits give low values 1.02 | locus YDR388W, hits give low values 1 | locus YDR392W, strain spt3, hits give low values 1.04 | locus YDR502C, strain sam2, hits give low values 0.996 | locus YEL003W, strain gim4, hits give low values 1.01 | locus YEL037C, strain rad23, hits give low values 1.02 | locus YEL061C, strain CIN8 (second series), hits give low values 1.01 | locus YEL061C, strain CIN8, hits give low values 1.01 | locus YER015W, strain faa2, hits give low values 1.01 | locus YER016W, strain bim1, hits give low values 1.05 | locus YER110C, hits give low values 0.998 | locus YER111C, strain swi4, hits give low values 1.01 | locus YER155C, strain BEM2 (second series), hits give low values 1.02 | locus YER155C, strain BEM2, hits give low values 1.01 | locus YER167W, strain BCK2, hits give low values 1.01 | locus YFR010W, strain ubp6, hits give low values 0.984 | locus YGL078C, strain dbp3, hits give low values 0.99 | locus YGL086W, strain mad1, hits give low values 1.01 | locus YGL167C, strain pmr1, hits give low values 1.02 | locus YGL173C, strain kem1, hits give low values 1.02 | locus YGL227W, strain vid30, hits give low values 1.01 | locus YGL240W, strain doc1, hits give low values 1 | locus YGL248W, strain PDE1, hits give low values 1 | locus YGL253W, strain hxk2, hits give low values 1.02 | locus YGR135W, strain pre9, hits give low values 0.986 | locus YGR252W, strain gcn5, hits give low values 0.947 | locus YHR013C, strain ard1, hits give low values 1.04 | locus YHR027C, strain rpn1, hits give low values 1.03 | locus YHR030C, strain SLT2, hits give low values 1.01 and 0.978 | locus YHR079C, strain IRE1 (second series), hits give low values 1 | locus YHR079C, strain IRE1, hits give low values 0.976 | locus YHR094C, strain hxt1, hits give low values 0.995 | locus YHR129C, strain ARP1, hits give low values 1.01 | locus YHR142W, strain chs7, hits give low values 1.03 | locus YHR200W, strain rpn10, hits give low values 1 | locus YIL066C, strain RNR3, hits give low values 1.01 | locus YIL073C, strain SPO22, hits give low values 1.04 | locus YIL125W, strain kgd1, hits give low values 0.996 | locus YIR030C, strain dcg1, hits give low values 1 | locus YJL092W, strain hpr5, hits give low values 1.02 | locus YJL095W, strain BCK1 (second series), hits give low values 1.03 | locus YJL095W, strain BCK1, hits give low values 1.01 and 0.971 | locus YJL115W, strain asf1, hits give low values 1.01 | locus YJL129C, strain trk1, hits give low values 1.04 | locus YJL134W, strain LCB3, hits give low values 1.01 | locus YJL154C, strain vps35, hits give low values 1.01 | locus YJL164C, strain tpk1, hits give low values 1.01 | locus YJL166W, strain qcr8, hits give low values 1.01 | locus YJL168C, strain set2, hits give low values 0.993 | locus YJL187C, strain SWE1 (second series), hits give low values 1 | locus YJL187C, strain SWE1, hits give low values 1.01 | locus YJR043C, strain POL32, hits give low values 1.02 | locus YJR066W, strain TOR1, hits give low values 0.931 | locus YKL009W, strain mrt4, hits give low values 1.01 | locus YKL068W, hits give low values 0.997 | locus YKL085W, strain MDH1 (second series), hits give low values 1 | locus YKL085W, strain MDH1, hits give low values 1 | locus YKL160W, strain elf1, hits give low values 1.04 | locus YKR001C, strain vps1, hits give low values 0.997 | locus YKR026C, strain gcn3, hits give low values 1 | locus YKR091W, strain srl3, hits give low values 1.01 | locus YLL001W, strain dnm1, hits give low values 1.01 | locus YLL026W, hits give low values 1.01 | locus YLL041C, strain sdh2, hits give low values 1.03 | locus YLR027C, strain aat2, hits give low values 1.02 | locus YLR039C, strain RIC1, hits give low values 1.02 | locus YLR058C, strain SHM2, hits give low values 0.996 | locus YLR102C, strain apc9, hits give low values 0.995 | locus YLR113W, strain HOG1, hits give low values 0.992 | locus YLR221C, strain rsa3, hits give low values 0.985 | locus YLR258W, strain gsy2, hits give low values 1.03 | locus YLR262C, strain YPT6 (second series), hits give low values 1 | locus YLR262C, strain YPT6, hits give low values 1.04 | locus YLR268W, strain sec22, hits give low values 0.998 | locus YLR320W, strain mms22, hits give low values 1 | locus YLR330W, strain CHS5, hits give low values 1.01 | locus YLR342W, strain FKS1 (second series), hits give low values 0.998 | locus YLR342W, strain FKS1, hits give low values 1.02 | locus YLR357W, strain rsc2, hits give low values 1.03 | locus YLR370C, strain arc18, hits give low values 1.02 | locus YLR371W, strain rom2, hits give low values 0.994 | locus YLR384C, strain iki3, hits give low values 1.02 | locus YLR418C, strain cdc73, hits give low values 0.994 | locus YML016C, strain PPZ1, hits give low values 1 | locus YML032C, strain rad52, hits give low values 1 | locus YML120C, strain ndi1, hits give low values 1 | locus YML124C, strain tub3, hits give low values 0.998 | locus YMR058W, strain fet3, hits give low values 1.03 | locus YMR078C, strain ctf18, hits give low values 1 | locus YMR125W, strain sto1, hits give low values 1.03 | locus YMR129W, hits give low values 1.02 | locus YMR205C, strain PFK2, hits give low values 1.03 | locus YMR223W, strain ubp8, hits give low values 0.98 | locus YMR231W, strain pep5, hits give low values 1.02 | [6] 0.984 | locus YNL067W, strain RPL9B, hits give low values 1.01 | locus YNL071W, strain lat1, hits give low values 1 | locus YNL183C, strain NPR1, hits give low values 0.954 | locus YNL209W, strain ssb2, hits give low values 1.02 | locus YNL233W, strain BNI4, hits give low values 1 | locus YNL248C, strain rpa49, hits give low values 1.03 | locus YNL250W, strain rad50, hits give low values 0.982 | locus YNL271C, strain bni1, hits give low values 0.993 | locus YNL298W, strain CLA4, hits give low values 0.995 | locus YNL307C, strain MCK1, hits give low values 1 | locus YNL322C, strain KRE1 (second series), hits give low values 1.04 | locus YNR049C, strain mso1, hits give low values 1.02 | locus YNR052C, strain pop2, hits give low values 0.996 | locus YOL012C, strain htz1 0.732 | locus YOL147C, strain pex11, hits give low values 0.992 | locus YOR001W, strain rrp6, hits give low values 0.986 | locus YOR061W, strain CKA2, hits give low values 1.01 | locus YOR069W, strain VPS5, hits give low values 1.01 | locus YOR070C, strain gyp1, hits give low values 1.03 | locus YOR080W, strain dia2, hits give low values 1.02 | locus YOR083W, strain WHI5, hits give low values 1.05 | locus YOR106W, strain vam3, hits give low values 1.05 | locus YOR136W, strain idh2, hits give low values 0.994 | locus YOR144C, strain elg1, hits give low values 0.997 | locus YOR184W, strain ser1, hits give low values 1 | locus YOR231W, strain MKK1, hits give low values 0.992 | locus YOR265W, strain rbl2, hits give low values 1 | locus YOR270C, strain vph1, hits give low values 1.03 | locus YOR290C, strain snf2, hits give low values 1.06 | locus YOR316C, strain cot1, hits give low values 0.995 | locus YPL051W, strain arl3, hits give low values 1 | [12] 1 | locus YPL078C, strain atp4, hits give low values 1.04 | locus YPL106C, strain sse1, hits give low values 1.04 | locus YPL240C, strain hsp82, hits give low values 1.01 | [13] 1.01 | locus YPL256C, strain CLN2, hits give low values 0.968 | locus YPR119W, strain clb2, hits give low values 0.999 | locus YPR141C, strain kar3, hits give low values 1.01 | locus YPR163C, strain tif3, hits give low values 1 | locus YPR167C, strain met16, hits give low values 1 | strain wtn01, hits give low values 0.997
